Hits are enriched below; roughly 2.4% of the tested compounds scored in any of these assays.
D2 ag-1: activates the human D2 dopamine receptor; DiscoveRx PathHunter D2 beta-arrestin, luminescence, 90 min; 100% = 57 uM dopamine signal; activation, % (test concentration not listed); 360,000 compounds, 0.084% hits; in the data active means activation above about 40%; inconclusive means between about 15% and that limit
Target sequence (P14416 whole entry, looked up): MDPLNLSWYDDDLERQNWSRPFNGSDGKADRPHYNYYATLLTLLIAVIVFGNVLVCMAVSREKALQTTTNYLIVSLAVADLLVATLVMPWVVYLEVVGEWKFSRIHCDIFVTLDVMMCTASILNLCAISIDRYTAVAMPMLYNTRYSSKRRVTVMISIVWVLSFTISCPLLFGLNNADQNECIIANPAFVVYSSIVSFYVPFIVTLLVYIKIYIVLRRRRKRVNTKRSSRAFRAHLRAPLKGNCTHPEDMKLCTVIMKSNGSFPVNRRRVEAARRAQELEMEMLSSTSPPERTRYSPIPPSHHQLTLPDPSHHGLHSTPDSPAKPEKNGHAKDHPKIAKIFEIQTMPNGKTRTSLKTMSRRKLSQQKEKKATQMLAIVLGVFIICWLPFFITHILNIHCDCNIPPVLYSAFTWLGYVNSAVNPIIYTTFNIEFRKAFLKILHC
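DiscoveRx PathHunter D2 beta-arrestin cells (2,100/well) attached overnight, then compound-stimulated 90 min at 37 C in HBSS/10 mM HEPES/0.1% Tween-20 buffer; beta-galactosidase complementation read by luminescence after 1 h at ambient temperature. Dopamine 57 uM final (EC100) as control.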
D2 antag: D2 dopamine receptor (human) antagonism | HEK293 TREx D2 cells, calcium flux, dopamine EC80 | inhibition, % at 10 µM | 340,000 compounds, 2% hits; in the data active means inhibition above about 30%; inactive means below that, where a call was filed; further: 0% is about no effect
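Calcium flux kinetic readout in an inducible HEK293 TREx D2 line plated overnight at 30 C. After 180 s compound exposure, an EC80 dopamine challenge follows with another 180 s kinetic read to detect antagonism.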
D2 ag-2: D2 dopamine receptor (human) agonism | P14416 | HEK293 T-REx D2 cells, calcium flux agonist mode | activation, % at 2 µM | 340,000 compounds, 0.53% hits | AID 485358;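 active means activation over 3 SD above normal in the single-dose calcium agonist read, cut at about 30% in these data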; further: 0% is about no effect
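Calcium-flux readout, 1 cycle/sec over 180 s following compound pin transfer, in inducible HEK293 Trex D2 cells (force-coupled); dopamine controls included. Positive calcium responses during this window marked compounds as potential agonists.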
D2 PAM-1: potentiates the human D2 dopamine receptor allosterically; P14416; DiscoveRx D2 beta-arrestin cells, luminescence, 90 min; 100% = 57 uM dopamine signal; potentiation, % (no concentration beside the values); 360,000 compounds, 0.23% hits; in the data active means potentiation above about 50%; inconclusive means mostly about 30% to 49%
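PathHunter D2 cells, attached overnight at 37 deg C, received compound in DMSO plus dopamine at EC20 (50 nM final) for 90 min at 37 deg C. Beta-arrestin recruitment was read as luminescence after 1 h with detection reagent at ambient temperature.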
D2 PAM-2: positive allosteric modulators of human D2 dopamine receptor. HEK293 T-REx D2, calcium flux, EC20 dopamine potentiation. 340,000 compounds, 0.34% hits. potentiation, % at 10 µM;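 active means potentiation over 3 SD above the plate norm, cut at about 30% in these data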; further: 0% is about no effect
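Using a no-wash calcium dye in inducible, force-coupled HEK293 Trex cells expressing D2, we tracked fluorescence each second for 180 s after compound, then for 180 s after EC20 dopamine to detect augmented signalling.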
* marks the source's active call; other numbers are inactive results.

Cc1ccc(-n2ncc3c(SCC(=O)NNC(=O)c4ccco4)ncnc32)cc1 was read as D2 ag-1 1.3, D2 antag -0.8, D2 ag-2 0.1, D2 PAM-1 -3.1 and D2 PAM-2 32.4*.
CCOc1ccc(CCNC(=O)c2ccc3c(c2)N(Cc2ccc(F)cc2)CCS3)cc1 was read as D2 PAM-2 3.6.
`CC(=O)NCC(=O)N(Cc1ccco1)C1(C(=O)NC2CCCCC2)CCCCC1` gave D2 ag-1 -4.8, D2 antag 72.5*, D2 ag-2 0.8, D2 PAM-1 -18.4 and D2 PAM-2 -0.4.
Screening CC(C)Oc1ccccc1-c1nc(SCC(=O)c2ccc(F)cc2)n[nH]1 returned D2 ag-2 0.6 and D2 PAM-2 -2.0.
Cc1cccc(N2CCN(S(=O)(=O)c3csc(C(N)=O)c3)CC2)c1C was read as D2 ag-2 0.1 and D2 PAM-2 2.9.
Cc1cccc[n+]1CC(=O)Nc1ccc([N+](=O)[O-])cc1 was read as D2 ag-1 -4.6, D2 antag -6.1, D2 ag-2 0.2, D2 PAM-1 -2.4 and D2 PAM-2 8.2.
For O=S(=O)(c1ccc(-c2cc(C(F)(F)F)on2)s1)N1CCN(c2ccc(F)cc2)CC1 the results were D2 ag-2 -0.1 and D2 PAM-2 -10.0.
`O=C(COc1ccc(Br)cc1Cl)NC1CCN(Cc2ccccc2)CC1` gave D2 ag-1 -3.3, D2 antag 67.0*, D2 ag-2 0.7, D2 PAM-1 -23.3 and D2 PAM-2 -20.5.
Screening Cc1c(C)c2c(OCC(=O)NCc3ccco3)cc3c(c2oc1=O)CCC(C)(C)O3 returned D2 ag-1 -2.7, D2 antag 30.0*, D2 ag-2 0.6, D2 PAM-1 -20.5 and D2 PAM-2 2.6.
`Cc1cccc(NC(=O)Cn2nc3c4ccccc4n(Cc4ccccc4)cc-3c2=O)c1` gave D2 ag-2 0.4 and D2 PAM-2 0.7.
Screening O=[N+]([O-])c1nn(-c2ccc3c(c2)OCCO3)n(O)c1=NC1CCCCCC1 returned D2 ag-1 inconclusive, D2 antag -13.0, D2 ag-2 0.1, D2 PAM-1 85.3* and D2 PAM-2 5.5.
Cc1occc1C(=O)N/N=C/C=C/c1ccccc1[N+](=O)[O-] was read as D2 ag-1 -3.9, D2 antag 37.6*, D2 ag-2 -0.6, D2 PAM-1 -5.3 and D2 PAM-2 -20.3.
For COc1cc(C(=O)NCCc2sc(-c3ccc(C)cc3)nc2C)cc(OC)c1OC the results were D2 ag-2 0.6.
Cc1ccc(NC2=NCC(=O)N2c2ccc3c(c2)OCCO3)c(C)c1 was read as D2 ag-1 -1.4, D2 antag 9.4, D2 ag-2 -1.2, D2 PAM-1 -10.1 and D2 PAM-2 31.2*.
`O=C(Nc1cccc(-c2nc3ccccc3o2)c1)C(F)(F)F` gave D2 ag-2 0.0 and D2 PAM-2 1.4.
Screening CCOC(=O)N1CCN(C(=O)c2ccc(OC)c(OC)c2)CC1 returned D2 ag-1 -2.5, D2 antag -12.6, D2 ag-2 -1.2, D2 PAM-1 -12.0 and D2 PAM-2 -4.2.
For O=C(Cc1nc2ccccc2[nH]1)c1ccc(Cl)cc1 the results were D2 ag-1 -2.3, D2 antag -19.4, D2 ag-2 0.6, D2 PAM-1 -3.2 and D2 PAM-2 44.1*.
`CCOc1ccc(NC(=O)CC2C(=O)N(c3ccccc3)C(=O)N2CCc2sccc2C)cc1` (stereo unspecified) gave D2 ag-2 -0.4 and D2 PAM-2 -0.8.
Cc1c(C(=O)NCC2CCCO2)oc2c(Cl)cccc12 (stereo unspecified) was read as D2 ag-1 -5.0, D2 antag 0.7, D2 ag-2 -0.6, D2 PAM-1 -23.9 and D2 PAM-2 13.4.
Screening COc1ccc(S(=O)(=O)/C(C#N)=C/Nc2cccc(F)c2)cc1 returned D2 ag-1 -1.4, D2 antag -4.9, D2 ag-2 -0.4, D2 PAM-1 3.9 and D2 PAM-2 1.3.
`Clc1ccccc1OCc1nnc(-c2ccccc2Br)o1` gave D2 ag-1 -1.5, D2 antag 36.2*, D2 ag-2 -1.0, D2 PAM-1 -16.5 and D2 PAM-2 -1.9.
COCCN(C(=O)COC(=O)/C=C/c1ccc(C(F)(F)F)cc1)c1c(N)n(Cc2ccccc2)c(=O)[nH]c1=O was read as D2 ag-1 -4.4, D2 antag 45.3*, D2 ag-2 0.6, D2 PAM-1 -8.8 and D2 PAM-2 -5.8.
O=C(c1ccc(F)cc1)N1CCCC(N2CCN(Cc3ccc4c(c3)OCO4)CC2)C1 (stereo unspecified) was read as D2 ag-1 -4.1, D2 antag -32.4, D2 ag-2 3.6, D2 PAM-1 -23.7 and D2 PAM-2 -12.7.
Screening COc1ccc(CC(=O)N2CC(=O)Nc3ccc(F)cc3C2c2ccccc2)cc1 (stereo unspecified) returned D2 ag-2 0.0 and D2 PAM-2 6.1.
CC(=O)N1CCCc2cc(S(=O)(=O)N3CCC(C(=O)NCc4cccc(C)c4)CC3)ccc21 was read as D2 ag-2 -1.2 and D2 PAM-2 -2.7.
For Nc1ccc2ncccc2c1N the results were D2 ag-1 1.7 and D2 PAM-1 20.0.
`CC(=O)Nc1ccc(S(=O)(=O)N2CCN(CC(=O)N3CCOCC3)CC2)cc1` gave D2 ag-1 -4.4, D2 antag 37.4*, D2 ag-2 1.0, D2 PAM-1 -13.1 and D2 PAM-2 -2.9.
Screening CCOC(=O)C1(c2csc(N)n2)COC(=O)C1 (stereo unspecified) returned D2 ag-1 -3.8, D2 antag 43.7*, D2 ag-2 1.0, D2 PAM-1 2.6 and D2 PAM-2 2.2.
Cc1cccc(CNc2ccc(C(CC(N)=O)NC(=O)Cc3cccc4ccccc34)cc2[N+](=O)[O-])c1 (stereo unspecified) was read as D2 ag-1 -4.1, D2 antag 33.8*, D2 ag-2 -0.5, D2 PAM-1 -4.0 and D2 PAM-2 1.8.
`CC(C)Oc1ccc(C(=O)NC2CCN(Cc3ccccc3)CC2)cc1` gave D2 ag-1 -3.2, D2 antag -11.8, D2 ag-2 -0.5, D2 PAM-1 -26.3 and D2 PAM-2 -22.8.
Cc1c(C(=O)N2CCCC2)oc2c1-c1nn(CC(=O)NCCCN3CCCCC3)cc1CC2 was read as D2 ag-1 1.4, D2 antag 37.3*, D2 ag-2 -0.5, D2 PAM-1 -30.3 and D2 PAM-2 -6.4.
Screening Cc1nc2ccccn2c(=O)c1NC(=O)c1ccc(F)c(F)c1 returned D2 ag-2 1.7 and D2 PAM-2 -9.1.
`Fc1ccc([C@@H]2CCNC[C@H]2COc2ccc3c(c2)OCO3)cc1` gave D2 ag-1 2.9, D2 antag 40.7*, D2 ag-2 14.6, D2 PAM-1 -6.1 and D2 PAM-2 -9.4.
Screening CC1=C(C(=O)Nc2cccc(C(=O)NC(C)C)c2)SCCO1 returned D2 ag-1 4.8, D2 antag 14.0, D2 ag-2 -0.7, D2 PAM-1 2.9 and D2 PAM-2 1.1.
CC(C)c1ccc(NC(=O)[C@H](NC(=O)[C@@H]2Cc3ccccc3CN2)c2ccccc2)cc1 was read as D2 ag-1 -2.6, D2 antag 32.7*, D2 ag-2 -0.5, D2 PAM-1 -19.0 and D2 PAM-2 -11.0.

Screening data as filed in PubChem BioAssay.
